Screening data as filed in PubChem.
Shiga toxin inh = blocks Shiga toxin action in Vero cells; Vero cells, Shiga toxin protein synthesis inhibition reporter; inhibition, % at 38.7 µM; hit rate 9.2% among 290,000; in the data active means inhibition mostly above about 28%, no sharp cut-off; inactive means mostly below about 43%; further: 0% is about no effect
Pf growth 96h = P. falciparum growth inhibition at 96 hour, primary screen for plastid delayed-death inhibitors; P. falciparum luciferase reporter growth, 96 h; Potency, µM (top dose mostly 28.7 µM), inactives show top-dose activity change, negative = inhibition, actives largely listed as inhibitors; hit rate 6.9% among 320,000; further: potency means the concentration at half of the fitted maximal effect; on the % scale 0 is the no-effect control and ±100 the full control effect
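P. falciparum expressing integrated firefly luciferase grown in erythrocytes (2% hematocrit, 0.05% parasitemia final) with compounds for 96 hours at 37 C, 5% CO2. Growth inhibition read as loss of luminescence after adding luciferase detection reagent.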
CHX counter = counter-screen for Shiga toxin inhibitors: cycloheximide protein synthesis inhibition | cell reporter, cycloheximide protein synthesis inhibition counterscreen | hit rate 12% among 300,000 | max response, %; in the data active means max response mostly above about 13%, no sharp cut-off; inactive means mostly below about 14%; further: read at 38.3 µM for the half of the compounds with a filed dose; 0% is about no effect
Pf growth 48h = P. falciparum growth inhibition at 48 hours (one generation). P. falciparum luciferase growth in erythrocytes, 48 h. Potency, µM (highest dose often 28.7 µM), without a hit: at the top dose activity change, negative = inhibition, actives largely listed as inhibitors. hit rate 5.9% among 310,000. AID 504832; further: potency means the concentration at half of the fitted maximal effect; on the % scale 0 is the no-effect control and ±100 the full control effect
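Luciferase-expressing parasites in RBCs, 2% Hct / 0.1% parasitemia final; RPMI 1640 + 0.5% Albumax; 37 C, 5% CO2, one generation; luminescence read-out, lower signal = inhibition.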
LmPK inhibitor = inhibitors of Leishmania mexicana pyruvate kinase; purified LmPK, Kinase-Glo ATP luminescence, 1 h; Potency, µM (series often up to 57.5 µM), inactives show at the top dose activity change, negative = inhibition, usual class: inhibitors; hit rate 0.37% among 290,000; further: potency means the concentration at half of the fitted maximal effect; on the % scale 0 is the no-effect control and ±100 the full control effect
Target sequence (Q27686 whole entry, looked up): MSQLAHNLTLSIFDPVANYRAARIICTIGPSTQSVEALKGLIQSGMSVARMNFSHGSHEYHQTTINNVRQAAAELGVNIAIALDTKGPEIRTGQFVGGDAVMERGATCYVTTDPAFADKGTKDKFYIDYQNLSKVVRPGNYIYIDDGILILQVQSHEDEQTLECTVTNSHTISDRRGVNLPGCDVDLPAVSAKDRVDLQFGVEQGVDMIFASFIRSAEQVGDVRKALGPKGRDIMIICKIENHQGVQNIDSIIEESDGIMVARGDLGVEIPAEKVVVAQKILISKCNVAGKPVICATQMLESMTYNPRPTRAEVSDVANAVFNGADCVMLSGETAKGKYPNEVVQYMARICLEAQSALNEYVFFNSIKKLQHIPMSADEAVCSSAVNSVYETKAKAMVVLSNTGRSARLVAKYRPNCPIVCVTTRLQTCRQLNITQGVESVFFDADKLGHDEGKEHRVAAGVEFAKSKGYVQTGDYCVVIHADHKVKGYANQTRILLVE
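Purified LmPK (0.1 nM) converted ADP (0.1 mM) to ATP with PEP (0.5 mM) in imidazole buffer pH 7.2 with KCl and MgCl2, 1 h at room temperature. ATP was read by Kinase-Glo luminescence; data normalized to uninhibited and no-enzyme controls.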
Numbers without * were called inactive; i = inactive; ? = inconclusive; / = no result shown; [ ] = another dose, or the depositor's remark. Sampled rows, rich in hits. Any-hit rate of the full collection: about 22%. Unless noted, the call rests on the fitted dose curve; in most records, active means well fitted inhibition curve with a large enough effect; inconclusive means small, poorly fitted or top-dose-only effect, or another doubt; inactive means no such curve, though single readings can be large or run the other way.

SMILES	Shiga toxin inh	Pf growth 96h	CHX counter	Pf growth 48h	LmPK inhibitor
Cc1ccc(NC(=S)N(CCN(C)C)Cc2cc3cc(C)cc(C)c3[nH]c2=O)cc1	-8	22%	-4	?	3%
Cc1ccc(/C=C/C(=O)O)cc1S(=O)(=O)Nc1ccccc1C(=O)O	-4	10µM*	7	-10%	0%
Cc1ccc(C(=O)N2N=C(c3ccccc3O)CC2c2ccccc2)cc1 (configuration not stated)	-1	?	-1	10µM*	-3%
CCOc1ccc(NC(=S)N2CCN(S(C)(=O)=O)CC2)cc1	-13	?	-2	?	1%
Cc1ccc(OCC(=O)Nc2cccc(S(=O)(=O)N3CCCCC3)c2)c([N+](=O)[O-])n1	-2	?	-3	-23%	1%
O=C(NC(=S)Nc1ccccn1)c1cccc([N+](=O)[O-])c1	76*	-17%	43*	-15%	1%
CN(C)c1ccc(N2CC(C)(C)C2=O)cc1	44*	52%	33*	-3%	-1%
Fc1ccc(-c2nc3nc4ccccc4nc3n2Cc2ccco2)cc1	125*	102%	44*	-6%	2%
O=C(NC(=S)Nc1nc2c(s1)CCCC2)c1ccccc1	95*	-13%	58*	146%	4%
COc1ccc2nc(SC)c(C#N)cc2c1	38	-7%	17	95%	-4%
Cc1ccc(OCc2ccc(C(=O)NN)o2)cc1C	31	40%	26*	-5%	3%
CCc1ccc(NC(=O)C(C)Sc2nnc(CN3CCCC3)o2)cc1 (configuration not stated)	/	-1%	/	1%	/
Cc1ccccc1OCCn1cnc2cc([N+](=O)[O-])ccc2c1=O	20	0%	9	?	2%
COc1ccc(C(=O)Nc2ccc(Cl)cn2)cc1Cl	79*	96%	50*	84%	-3%
CC1CCN(S(=O)(=O)c2ccc(C(=O)NCc3ccco3)cc2)CC1	-6	0%	-1	2.1µM*	1%
COc1ccc2nc(Nc3nc(CSc4nnnn4-c4ccccc4)cc(=O)[nH]3)nc(C)c2c1	-11	?	-3	/	12%
CCCc1nc2ccccc2c(C(=O)OC(C)C(=O)NCc2ccc3c(c2)OCO3)c1CC (configuration not stated)	-5	?	-3	?	-2%
Cc1nn(-c2ccccc2)cc1/C=N/NC(N)=S	40*	?	13	?	-12%
O=S(=O)(c1ccc(F)cc1)N1CCN(c2nc(-c3cccs3)nc3cc(Cl)ccc23)CC1	4	/	-2	/	/
S=c1nc(-c2ccc(Br)cc2)oc2c1CCCC2	5	61%	33	/	2%
Cc1cc(C)n(-c2cc(N3CCN(S(=O)(=O)c4ccc(Cl)cc4)CC3)ccc2[N+](=O)[O-])n1	-12	8%	2	7.4µM*	-4%
COc1ccc(-n2c(C)cc(C(=O)COC(=O)c3ccc(O)cc3O)c2C)cc1	/	12µM*	/	7.4µM*	/
CCN(c1ccc(NC(=O)c2ccc(Cl)nc2)cc1)C(C)C	38*	25%	24*	6%	-5%
CN(Cc1ccccc1)c1ncnc2c1cnn2-c1ccccc1	98*	?	55*	73%	1%
O=C(N/N=C/C=C/c1ccc2c(c1)OCO2)C(O)c1ccccc1 (configuration not stated)	47*	25%	11	2%	3%
SMILES	Shiga toxin inh	Pf growth 96h	CHX counter	Pf growth 48h	LmPK inhibitor
Cc1ccc(OCCCSc2ncccn2)cc1C	74*	101%	44*	189%	2%
CC(NC(=O)C(NS(=O)(=O)c1cccs1)C(C)C)c1ccc(S(N)(=O)=O)cc1 (configuration not stated)	/	-26%	/	2%	/
Cc1cc(OC(C)C(=O)NCCCN2CCOCC2)ccc1Cl (configuration not stated)	13	-10%	-1	-2%	2%
CCOc1ccc2cc(C#N)c(SCC(=O)N3CCOCC3)nc2c1	101*	-9%	30*	67%	2%
COc1ccc(NC(=O)Nc2c[nH]c(=O)[nH]c2=O)cc1	-2	2.6µM*	5	/	-7%
O=C(CSc1nnc(NC(=O)C2CC(=O)N(c3ccc(F)cc3)C2)s1)NC1CCCC1 (configuration not stated)	23	?	-2	-4%	-9%
CN1C(=O)c2c(sc3c2CCCC3)NC1c1ccccc1O (configuration not stated)	49*	4%	19*	?	1%
CN(C)CCCNc1ccc(-c2n[nH]c(=O)c3ccccc23)cc1[N+](=O)[O-]	/	9%	2	?	2%
CCOc1ccc2nc(NC(=O)C(CC)Sc3nc(C)cc(=O)[nH]3)sc2c1 (configuration not stated)	90*	/	29*	70%	-12%
COc1ccc2cc3cc(C(=O)N(C)C4CCCCC4)oc3nc2c1	77*	?	30*	-7%	-11%
O=C(Nc1ccccc1-c1nc2ccccc2[nH]1)c1ccc(S(=O)(=O)N2CCCCC2)cc1	-16	2.9µM*	14	?	2%
c1ccc(C2CCC(N3CCNCC3)CC2)cc1 (configuration not stated)	12	69%	-3	-2%	2%
CCc1ccc(Nc2nnc(SCC(=O)N(C)C3CCS(=O)(=O)C3)s2)cc1 (configuration not stated)	23	?	17*	9.3µM*	-2%
O=C(NCc1ccccc1)C(c1ccccn1)N(C(=O)c1csnn1)c1ccccc1F (configuration not stated)	14	20%	-7	69%	0%
Cc1cc2c(s1)c1cnn(Cc3ccc(C(F)(F)F)cc3)c(=O)c1n2C	-7	/	-6	/	/
COc1cc(/C=C(/NC(=O)c2ccccc2)C(=O)Nc2ccccc2)c([N+](=O)[O-])cc1OC	29	-38%	-2	8%	-2%
CC(C)CNS(=O)(=O)c1ccc(S(=O)(=O)N2CCCN(Cc3ccccc3)C2)cc1	-3	10%	4	12µM*	0%
O=C(CSc1ccc2nnc(-c3cccc(F)c3)n2n1)NCc1ccco1	-8	6.6µM*	-2	?	2%
O=C(O)c1cccc(NC(=O)c2cn(-c3ccccc3)nc2-c2ccc(F)cc2)c1	/	?	6	38%	0%
COC(=O)c1[nH]nc(C(=O)OC(C)(C)C)c1-c1ccccc1	-5	-17%	-1	-17%	-2%
Cc1nc2c(-c3ccc(F)cc3)cnn2c(N)c1-c1ccccc1	140*	-52%	59*	4%[0.00184 µM]	2%
CCC(=O)N(CCC(Cc1ccccc1)c1ccco1)Cc1ccco1 (configuration not stated)	11	-16%	7	?	4%
O=C(c1cc(COc2ccc(F)cc2Cl)on1)N1CCN(C2CCCC2)CC1	19	?	-3	19%	1%
